Most compounds without a hit are left out; they make up all but 9.4% or so of the library.
SMN2 splice up: qHTS Assay for Enhancers of SMN2 Splice Variant Expression | Potency, µM (top dose mostly 46.1 µM), for inactives: at the highest dose activity change, positive = activation, most hits filed as activators | hit rate 2.8% among 210,000 | HEK293 SMN2-luciferase splicing reporter, luminescence, 30-36 h; also: % of control where 0% means no effect; nearly all actives have a fitted effect of over 55% in size
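qHTS luciferase splicing reporter: luminescence rises when SMN2 exon 7 is included in transfected HEK293 cells. Compound exposure lasted 30-36 h at 37C, with 4.5 mM final sodium butyrate as control, followed by a ONE-Glo read.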
Rab9 promoter act: qHTS Assay for Rab9 Promoter Activators; Huh7 Rab9 promoter-luciferase reporter, luminescence, 24 h; AID 485297, 2010; Potency, µM (highest dose often 9.22 µM), inactives show at the highest dose activation, negative = inhibition, most hits filed as activators; hit rate 2.8% among 320,000; also: % of control where 0% means no effect; nearly all actives have a fitted effect of over 60% in size
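Luminescence from Amplite-detected luciferase (10 minutes, ambient) reports Rab9 promoter activation. Before that, stable Rab9-luciferase Huh7 cells (1500/well, reduced-serum OP-MEM I plus 10% FBS) were exposed to compound for 24 hours at 37C.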
ELG1 genotox: qHTS screen for small molecules that induce genotoxicity in human embryonic kidney (HEK293T) cells expressing luciferase-tagged ELG1. Potency, µM (series often up to 46 µM), without a hit: at the top dose activity change, positive = activation, hits mostly activators. hit rate 1.3% among 330,000. HEK293T ELG1-luciferase reporter, luminescence, 16 h. AID 504466, 2011; also: % of control where 0% means no effect; nearly all actives have a fitted effect of over 60% in size
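HEK293T cells expressing luciferase-tagged ELG1 were exposed to compound or DMSO vehicle for 16 hr at 37 °C and 5% CO2. Luciferase activity was then measured with ONE-Glo after 30 min at room temperature.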
FLuc counter: qHTS profiling assay for firefly luciferase inhibitor/activator using purifed enzyme and Km concentrations of substrates (counterscreen for miR-21 project); Luciferin 4-monooxygenase (Photinus pyralis), P08659; purified FLuc, Km substrates, luminescence inhibition; Potency, µM (titrated, usually from 57.5 µM), without a hit: at the top dose activity change, negative = inhibition, hits mostly inhibitors; hit rate 6.9% among 360,000;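 also: plate controls were vehicle for no effect and reference inhibitor for full effect; nearly all actives have a fitted effect of over 55% in size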
Target sequence (P08659 whole entry, looked up): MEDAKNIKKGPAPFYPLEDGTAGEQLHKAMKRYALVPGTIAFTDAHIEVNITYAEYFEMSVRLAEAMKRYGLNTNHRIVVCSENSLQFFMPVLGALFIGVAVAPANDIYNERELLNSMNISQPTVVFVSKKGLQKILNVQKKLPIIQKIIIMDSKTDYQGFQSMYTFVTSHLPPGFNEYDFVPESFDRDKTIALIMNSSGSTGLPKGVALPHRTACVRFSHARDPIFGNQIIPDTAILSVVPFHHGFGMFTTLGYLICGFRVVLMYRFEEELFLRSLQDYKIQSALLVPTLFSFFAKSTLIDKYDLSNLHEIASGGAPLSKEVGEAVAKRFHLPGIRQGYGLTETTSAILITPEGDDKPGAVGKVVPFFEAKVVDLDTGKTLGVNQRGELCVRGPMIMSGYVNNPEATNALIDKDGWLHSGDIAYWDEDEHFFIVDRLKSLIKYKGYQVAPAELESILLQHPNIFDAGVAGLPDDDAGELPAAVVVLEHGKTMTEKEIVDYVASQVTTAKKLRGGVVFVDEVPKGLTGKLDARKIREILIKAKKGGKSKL
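Purified P. pyralis luciferase (10nM final) with 10uM D-luciferin and 10uM ATP (Km levels) in 50mM Tris acetate pH 7.5, 10mM Mg acetate, 0.01% Tween-20, 0.05% BSA; qHTS 6-point titration, ~60 µM downward; luminescence read.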
ELG1 DNA repair: qHTS screen for small molecules that inhibit ELG1-dependent DNA repair in human embryonic kidney (HEK293T) cells expressing luciferase-tagged ELG1. HEK293T ELG1-luciferase reporter, luminescence, 16 h; DNA damage induced by 5-fluorouridine. Potency, µM (titrated, usually from 46.1 µM), inactives show at the highest dose activity change, negative = inhibition, most hits filed as inhibitors. hit rate 2.3% among 330,000. AID 504467, 2011; also: % is scaled to controls: 0 for no effect and ±100 for the full control effect; nearly all actives have a fitted effect of over 55% in size
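Luminescence from the luciferase reporter, measured 30 min after ONE-Glo reagent at room temperature, was the read-out. Beforehand, 2,000 cells per well were exposed for 16 hr at 37 °C to 5-fluorouridine together with compound or vehicle.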
NPC1 prom act: qHTS Assay for NPC1 Promoter Activators; Huh7 NPC1 promoter luciferase reporter, 24 h; Potency, µM (top dose mostly 9.22 µM), for the others: at the highest dose activation, hits mostly activators; hit rate 2.4% among 320,000; also: % of control where 0% means no effect; nearly all actives have a fitted effect of over 60% in size
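Stably transfected Huh7 (NPC1 promoter→luciferase), 1500 cells/well in Opti-MEM + 10% FBS, 2 h settle, then compound 24 h at 37 °C. Luminescence after 10 min with Amplite reagent.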
ELG1 FLuc counter: qHTS screen for small molecules that inhibit ELG1-dependent DNA repair: Hit Confirmation in Cell-Based Luciferin Assay. shares compounds with ELG1 DNA repair. cell-free firefly luciferase luminescence counter-screen, ViewLux. Potency, µM (top dose mostly 46.1 µM), inactives show at the top dose activity change, negative = inhibition, usual class: inhibitors. hit rate 3% among 350. AID 624247, 2012; also: % is scaled to controls: 0 for no effect and ±100 for the full control effect
ELG1 Luc conf: HTS assay for small molecules that inhibit ELG1-dependent DNA repair in human embryonic kidney (HEK293T) cells expressing luciferase-tagged ELG1: Hit Confirmation. shares compounds with ELG1 DNA repair. HEK293T ELG1-luciferase levels, luminescence; cells co-treated with 5-fluorouridine. Potency, µM (doses to about 46.1 µM), for inactives: at the highest dose activity change, negative = inhibition, actives largely listed as inhibitors. hit rate 68% among 670. AID 624248, 2012; also: % is scaled to controls: 0 for no effect and ±100 for the full control effect; nearly all actives have a fitted effect of over 55% in size
ELG1-Luc MMS: inhibits ELG1-dependent repair under MMS stimulation in HEK293T cells; HEK293T luciferase-tagged ELG1 level, MMS stimulated; AID 624249; hit rate 53% among 670; Potency, µM (highest dose often 46.1 µM), without a hit: at the highest dose activity change, negative = inhibition, usual class: inhibitors; shares compounds with ELG1 DNA repair; also: % is scaled to controls: 0 for no effect and ±100 for the full control effect; nearly all actives have a fitted effect of over 60% in size
ELG1 5FU viab: qHTS screen for small molecules that inhibit ELG1-dependent DNA repair: Hit Confirmation with 5FU Viability; shares compounds with ELG1 DNA repair; cell viability with 5-FU, ELG1-dependent repair; Potency, µM (highest dose often 46.1 µM), inactives show at the top dose activity change, negative = viability loss, hits mostly cytotoxic; 670 tested, under 10 active;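 also: ELG1-luc HEK293T cells cotreated with 5-fluorouridine at 10 µM final; viability measured 16 h after compound addition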
ELG1 MMS viab: qHTS screen for small molecules that inhibit ELG1-dependent DNA repair: Hit Confirmation with MMS Viability | shares compounds with ELG1 DNA repair | AID 624251, 2012 | hit rate 33% among 670 | Potency, µM (top dose mostly 46.1 µM), for the others: at the highest dose activity change, negative = viability loss, most hits filed as cytotoxic | Cell viability with MMS, ELG1-dependent DNA repair;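 also: ELG1-luc HEK293T cells co-treated with 10 µM MMS; viability read 16 h after compound addition; % is scaled to controls: 0 for no effect and ±100 for the full control effect; nearly all actives have a fitted effect of over 60% in size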
Cell viab unstim: qHTS screen for small molecules that inhibit ELG1-dependent DNA repair: Hit Confirmation with Unstimulated Viability Assay; shares compounds with ELG1 DNA repair; cell viability counter-screen, unstimulated, luminescence; Potency, µM (doses to about 45.9 µM), without a hit: at the top dose activity change, negative = loss of viability, hits mostly cytotoxic; hit rate 8% among 900; AID 624252, 2012;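 also: compound exposure lasted 16 hours before reading; % is scaled to controls: 0 for no effect and ±100 for the full control effect; nearly all actives have a fitted effect of over 55% in size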
FLuc enzyme: qHTS screen for small molecules that inhibit ELG1-dependent DNA repair: Hit Confirmation in Biochemical Luciferin Assay; purified firefly luciferase, luminescence counter-screen; shares compounds with ELG1 DNA repair; hit rate 10% among 350; AID 624253, 2012; Potency, µM (series often up to 57.5 µM), inactives show at the top dose activity, negative = inhibition, actives largely listed as inhibitors; also: % is scaled to controls: 0 for no effect and ±100 for the full control effect
Numbers without * were called inactive; ? = inconclusive; . = no result given; [ ] = dose if it differs, or a comment. Calls follow the shape of the dose curve; as a rule, active = well fitted curve in the direction sought with a large enough effect; inconclusive = small, poorly fitted or top-dose-only effect, or another doubt; inactive = no such curve, though single readings can be large; an effect the other way counts as inactive or inconclusive. Potency is read from the fitted curve at half-maximal effect.

SMILES | SMN2 splice up | Rab9 promoter act | ELG1 genotox | FLuc counter | ELG1 DNA repair | NPC1 prom act | ELG1 FLuc counter | ELG1 Luc conf | ELG1-Luc MMS | ELG1 5FU viab | ELG1 MMS viab | Cell viab unstim | FLuc enzyme
O=C1CCC/C1=c1\s/c(=C\c2cccnc2)c(=O)n1-c1ccccc1 | -12% | 4% | -17% | -1% | 13µM* | 2% | -6% | 8.9µM* | ? | 9% | -9% | -17% | -4%
N#Cc1c(-c2ccccc2)cc(-c2ccccc2)nc1SCC(O)CS(=O)(=O)Cc1ccc(Cl)cc1 (centres undefined) | -5% | . | . | ? | . | . | . | . | . | . | . | . | .
O=C(OCC(=O)N1CCc2ccccc2C1)c1c(F)cccc1Cl | . | . | ? | . | ? | . | . | . | . | . | . | -3% | .
CC(C)Oc1ccc(CNC(=O)CCCn2c(=O)c3cccn3c3cccnc32)cc1 | . | . | . | -12% | . | . | . | . | . | . | . | . | .
CC(=O)c1ccc(-n2c(C)c(C(C)=O)c3cc(O)ccc32)cc1 | . | -2% | -11% | 0% | 2.1µM* | 15% | . | ? | -1% | 0% | 1% | 4% | .
O=c1c2ccccc2oc2ccc(-c3ccoc3)cc12 | . | . | . | . | . | . | . | . | . | . | . | ? | .
Cc1nn(C)c(C)c1/C=C/C(=O)c1ccc(Cl)cc1Cl | -92% | -17% | -19% | -19% | 4.1µM* | -17% | . | 5% | 1.6µM* | -5% | 2.2µM* | ? | .
O=c1c(N2CCN(c3cccc(C(F)(F)F)c3)CC2)csc2ccccc12 | . | . | . | 0% | . | . | . | . | . | . | . | . | .
O=C(/C=C/c1ccc(S(=O)(=O)N2CCOCC2)cc1)N1CCN(c2ccc(F)cc2)CC1 | . | -25% | -11% | 3% | 2.3µM* | -3% | 0% | -28% | 7.1µM* | -5% | ? | ? | -15%
O=C(C1=C[C@H](c2ccc3c(c2)OCO3)C[C@H](OCCCCO)O1)N1CCN(Cc2ccccc2)CC1 | . | -1% | 0% | -1% | 8% | 1% | -4% | -35% | ? | -1% | ? | -6% | -6%
CC(NC(=O)C1CCCC1)C1CC2CCC1C2 (centres undefined) | -13% | 19% | -3% | -10% | 4.1µM* | -8% | . | 20% | ? | 4% | -5% | 9% | .
COc1cc(C(=O)NCc2ccccc2)cc(Br)c1OC | 14% | -1% | 0% | -3% | 3.7µM* | -7% | . | ? | -6% | ? | 12% | 6% | .
C[C@@H]1O[C@H](O[C@@H]2[C@H](C)O[C@H](O[C@@H]3[C@H](C)O[C@H](O[C@H]4CC[C@]5(C)[C@@H](CC[C@@H]6[C@H]5C[C@@H](O)[C@]5(C)[C@@H](C7=CC(=O)OC7)CC[C@]65O)C4)C[C@@H]3O)C[C@@H]2O)C[C@H](O)[C@@H]1O | -82%[20.6 µM] | . | . | . | . | . | . | . | . | . | . | . | .
O=C(C1=C[C@H](c2ccc(Br)cc2)C[C@H](OCc2ccc(CO)cc2)O1)N1CCN(Cc2ccc3c(c2)OCO3)CC1 | . | -5% | -14% | 0% | 9.2µM* | -2% | ? | 7.9µM* | ? | ? | -6% | ? | -9%
COc1ccccc1CN1CCC2(CC1)CCN(C(=O)c1csnn1)CC2 | -7% | . | . | . | . | . | . | . | . | . | . | . | .
O=C(CNC(=O)c1ccccc1)NCC(=O)OCC(=O)c1ccc(F)cc1 | 23% | -2% | 1% | 2% | -2% | -4% | . | . | . | . | . | . | .
Cc1nc2ccccc2c2c1C(=O)N(c1cccc(C(=O)O)c1)C2=O | 17% | -4% | 4% | -18% | -1% | 1% | . | . | . | . | . | . | .
COc1ccc(N2CCN(C(=O)CN3CCN(c4nc(-c5ccc(F)cc5)cs4)CC3)CC2)cc1 | . | -31% | 0% | 1% | 2.1µM* | -19% | . | 14µM* | 4µM* | -16% | 4.4µM* | ? | .
CCc1nc(SCC(=O)NCCc2ccccc2)c2oc3ccccc3c2n1 | -15% | 4% | -5% | -19% | ? | -3% | . | . | . | . | . | . | .
O=C(CSc1nc(-c2cccc(F)c2)[nH]c1-c1ccccc1)Nc1ccc2c(c1)OCCO2 | 37% | . | . | ? | . | . | . | . | . | . | . | . | .
COc1ccc(NC(=O)CN(c2ccccc2OC)S(C)(=O)=O)c(OC)c1 | 3% | . | . | -3% | . | . | . | . | . | . | . | . | .
CSc1ccc(-c2nc(CSCC(=O)NC3CC3)c(C)o2)cc1 | . | -11% | 3% | ? | 25% | -1% | . | . | . | . | . | . | .
C=C1C(c2ccc(C)cc2)=CCc2cc(C)cc(C)c21 | 14µM* | . | . | . | . | . | 181% | . | . | . | . | ? | 5.2µM*

Bioassay records deposited in PubChem BioAssay by National Center for Advancing Translational Sciences (NCATS).
